Measurements: the supplement of paper PMC10981050
Values joined by “and” are separate entries in the source; they are usually repeats but may differ in a detail not shown here. Equal values may be shown once. Where a name gives a salt, the structure may show the parent alone.

Experiments:
Experiment in all cases: cell viability relative to vehicle control; higher = less cytotoxic
Details in all cases: 10 µM
[1] = tested on: K562
Summary of the method: (§1)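 CRISPR-edited mutant clones and isogenic wild-type clones from four leukaemia lines were screened against Selleck bioactive, kinase and epigenetic probe libraries, with identity-inconsistent compounds excluded. Each compound was acoustically dispensed at a single 10 µM dose into 384-well plates holding 2000 cells in 50 µL medium per well. After 48 h the supernatant was removed and CellTiter-Glo luminescence was read. Viability was expressed as percent of the on-plate vehicle control and analysed in Genedata Screener.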

[2] = tested on: MARIMO
Summary of the method: as §1

[3] = tested on: MOLM14
Summary of the method: as §1

[4] = tested on: OCI-AML2
Summary of the method: as §1

SMILES | cell viability ([1]; SRSF2 genotype: SRSF2 P95H/wt) | cell viability ([1]; SRSF2 genotype: SRSF2 wt/wt) [%] | cell viability ([2]; SRSF2 genotype: SRSF2 P95H/wt) [%] | cell viability ([2]; SRSF2 genotype: SRSF2 wt/wt) [%] | cell viability ([3]; SRSF2 genotype: SRSF2 P95H/wt) [%] | cell viability ([3]; SRSF2 genotype: SRSF2 wt/wt) [%] | cell viability ([4]; SRSF2 genotype: P95H/wt) [%] | cell viability ([4]; SRSF2 genotype: wt/wt) [%]
CC(=O)[C@@]1(O)CC[C@H]2[C@@H]3C[C@H](C)C4=CC(=O)CC[C@]4(C)[C@H]3CC[C@@]21C [Medroxyprogesterone] | 97.3% and 90.1% | 91.8 | 74 | 92.8 | 103 | 100 | 103 | 104
COc1ccc([C@@H]2CC(=O)c3c(O)cc(O[C@@H]4O[C@H](CO)[C@@H](O)[C@H](O)[C@H]4O[C@@H]4O[C@@H](C)[C@H](O)[C@@H](O)[C@H]4O)cc3O2)cc1 [Poncirin] | 99.7% and 97.1% | 99.2 | 97.8 | 104 | 102 | 94.7 | 95.1 | 96
O=c1c(O)c(-c2ccc(O)c(O)c2)oc2cc(O)cc(O)c12 [Quercetin (Sophoretin)] | 97.3% and 89.3% | 91.5 | 93.9 | 93.6 | 98.3 | 97.5 | 93.8 | 81.5
CC1OC(OC2C(OC3CC4(C)C(CC(O)C5C(C6(C)CCC(C(C)(C)O)O6)CCC54C)C4(C)CCC(O)C(C)(C)C34)OC(CO)C(O)C2O)C(O)C(O)C1O (stereo not drawn) [Pseudoginsenoside F11] | 107% and 104% | 111 | 107 | 103 | 113 | 108 | 103 | 98.4
COc1cc(/C=C/C(=O)O[C@H]2[C@H](O)[C@@H](CO)O[C@@]2(CO)O[C@H]2O[C@H](CO)[C@@H](O)[C@H](O)[C@H]2O)ccc1O [Sibiricose A5] | 113% and 112% | 115 | 108 | 99.2 | 110 | 112 | 107 | 95.7
CO[C@H]1C[C@H](O[C@H]2[C@H](C)O[C@@H](O[C@@H]3/C(C)=C/C[C@@H]4C[C@@H](C[C@]5(C=C[C@H](C)[C@@H](C6CCCCC6)O5)O4)OC(=O)[C@@H]4C=C(C)[C@@H](O)[C@H]5OC/C(=C\C=C\[C@@H]3C)[C@]54O)C[C@@H]2OC)O[C@@H](C)[C@@H]1O [Doramectin] | 33% and 39.8% | 37.1 | 36.8 | 29.4 | 24.6 | 29.9 | 15.3 | 17.3
O=C(O)C(S)=Cc1c[nH]c2ccc(F)cc12 | 95.6% and 105% | 97 | 109 | 109 | 85.2 | 98.3 | 106 | 103
CCCN[C@H]1CCc2nc(N)sc2C1 [Pramipexole (Mirapex)] | 102% and 81.8% | 83.3 | 81.9 | 83.9 | 71.3 | 84.3 | 80.9 | 87.8
COc1ccc(Cl)cc1NC(=O)Nc1cc(C)nc2ccccc12 | 81.3% and 91.2% | 87 | 98.8 | 99.1 | 87.6 | 90.1 | 82.7 | 74.1
O=c1cc(-c2ccc(O)cc2)oc2cccc(O)c12 [4',5-Dihydroxyflavone] | 89.4% and 86% | 89.7 | 84.4 | 84.6 | 64.3 | 72.5 | 66.4 | 69.4
O=c1[nH]ccc2c(S(=O)(=O)N3CCCNCC3)cccc12 [Hydroxyfasudil (HA-1100)HCl] | 95.5% and 99.7% | 96.5 | 96.5 | 92.7 | 95.6 | 101 | 95.7 | 90.5
O=S(=O)(Cl)c1ccc(-c2ccccc2)cc1 [Biphenyl-4-sulfonyl chloride] | 109% and 104% | 107 | 99 | 100 | 108 | 105 | 105 | 113
Cc1cc(C(N)=O)ccc1-n1c(CCC(=O)O)ccc1-c1ccc(-n2ccnc2)cc1 | 101% and 109% | 108 | 105 | 98 | 105 | 108 | 109 | 124
CC#CC(=O)N1CCC[C@H]1c1nc(-c2ccc(C(=O)Nc3ccccn3)cc2)c2c(N)nccn12 [Acalabrutinib (ACP-196)] | 93.2% and 96.6% | 94.1 | 101 | 113 | 95.4 | 100 | 90.2 | 96.9
CC(C)(C)C(=O)Nc1ccc2c(c1)C(=O)C(=O)c1ccccc1-2 [SF1670 (PTEN inhibitor)] | 84.3% and 70.9% | 56.8 | 2.56 | 70.5 | 88.4 | 39.2 | 65.8 | 76.2
Cc1cc2c(C(=O)NCC(C)c3ccccc3)c(O)c(O)cc2c(O)c1-c1c(C)cc2c(C(=O)NCC(C)c3ccccc3)c(O)c(O)cc2c1O (stereo not drawn) [Sabutoclax] | 1.68% and 1.16% | 2.42 | 12.7 | 13.8 | 22.8 | 13.7 | 22.6 | 36
C[C@@H]1COCCN1c1cc(-c2ccnn2C)c2ccnc(-c3ccn[nH]3)c2n1 | 8.97% and 14.2% | 10.6 | 17.3 | 26.6 | 19.1 | 9.25 | 15 | 17.1
Cc1cnc(C(=O)O)c[n+]1[O-] [Acipimox] | 99.3% and 96.5% | 97.6 | 96.7 | 100 | 98.8 | 101 | 105 | 104
CC1(C)O[C@@H]2C[C@H]3[C@@H]4C[C@H](F)C5=CC(=O)C=C[C@]5(C)[C@@]4(F)[C@@H](O)C[C@]3(C)[C@]2(C(=O)CO)O1 [Fluocinolone acetonide (Flucort-N)] | 95% and 96% | 92.6 | 98.3 | 104 | 95.6 | 91.6 | 100 | 109
CN(C)CCC=C1c2ccccc2C(C)(C)c2ccccc21 [Melitracen hydrochloride] | 68.2% and 69.9% | 82.3 | 62.9 | 69.7 | 63.8 | 77.6 | 61.3 | 65.3
CCc1ccc(C(=O)C(C)CN2CCCCC2)cc1 (stereo not drawn) [Eperisone hydrochloride] | 91.5% and 94.7% | 93.1 | 81.3 | 95.5 | 38.1 | 70 | 33.5 | 47.8
